This is one part of a sample in which hits are shown more often than they occur.
TNAP act DEA: human TNAP enzyme activators, primary screen, biochemical, luminescent, intermediate phosphate acceptor level; Alkaline phosphatase, tissue-nonspecific isozyme (Homo sapiens), P05186; purified TNAP, CDP-star luminescence, 100 mM DEA, 30 min; hits give high values; scale: 0 levamisole-inhibited, 1 vehicle-only enzyme; activation factor at 20 µM; 64,000 tested, under 10 active;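 active = activation factor of at least 2 at 20 µM, relative to controls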
PLAP activator: PLAP enzyme activators, biochemical, luminescence, HTS | purified PLAP enzyme, luminescent substrate read-out; hits give high values | activation fold at 20 µM | AID 696, 2007 | Alkaline phosphatase, placental type (Homo sapiens), P05187 | actives 1.2% (n = 96,000); in the data active = activation fold above about 2
D1 mod: D1 CRE-luciferase signal change, two-sided – cell-based, HEK293 D1, dopamine EC30, D1 allosteric modulator project, primary screen | D(1A) dopamine receptor (Homo sapiens), P21728 | dopamine EC30 potentiation; actives deviate in either direction | B-score at 10 µM | actives 5.9% (n = 58,000) | AID 641, 2007;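 active = luminescence count or its row- and column-corrected plate score outside the 99.7% band of the plate's sample wells, on either side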
Target sequence (P21728 whole entry, looked up): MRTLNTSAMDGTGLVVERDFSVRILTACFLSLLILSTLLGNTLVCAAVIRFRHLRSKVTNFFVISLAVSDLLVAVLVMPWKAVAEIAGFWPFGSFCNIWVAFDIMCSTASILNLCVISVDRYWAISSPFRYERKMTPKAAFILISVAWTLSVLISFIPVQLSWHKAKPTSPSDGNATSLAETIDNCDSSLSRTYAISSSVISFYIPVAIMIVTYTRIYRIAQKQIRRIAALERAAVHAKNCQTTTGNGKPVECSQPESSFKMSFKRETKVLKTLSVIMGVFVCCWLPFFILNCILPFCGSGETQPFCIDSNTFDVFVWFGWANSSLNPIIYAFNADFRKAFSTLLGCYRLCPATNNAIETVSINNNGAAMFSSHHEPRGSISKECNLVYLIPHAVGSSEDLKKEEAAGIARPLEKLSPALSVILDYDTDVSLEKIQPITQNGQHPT
DAT uptake mod: changed hDAT dopamine uptake under cocaine IC80, either direction, primary screen, cocaine antagonist project, cell-based, LLC-PK1 hDAT, [14C]-dopamine uptake, MLSMR; AID 449768, 2010; actives 1.3% (n = 110,000); B-score at 10 µM; LLC-PK1 hDAT cells, [14C]-dopamine uptake with cocaine IC80; actives deviate in either direction; Sodium-dependent dopamine transporter (Homo sapiens), Q01959;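 active = Z score or B-score, a plate-position-corrected score, falls beyond the plate's 99.7% confidence bounds, in either direction; inactive = both scores lie inside the 99.7% bounds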;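 also: scored against the spread of the other compound wells on the same plate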
Calb biofilm kill: clotrimazole potentiators killing Candida biofilms, primary screen, with clotrimazole, Alamar Blue; C. albicans biofilm + clotrimazole; inhibition, % at 6 µM; actives 0.14% (n = 85,000); AID 834, 2007;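 active = inhibition above 20%; inactive = inhibition below 20%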;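 also: preformed 24 hr biofilms exposed to compound for 48 hr; 0% = biofilm without compound and 100% = blank killed by clotrimazole plus chlorhexidine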
HePTP inh: inhibitors of human HePTP phosphatase, primary screen, biochemical, absorbance, leukemia target. Tyrosine-protein phosphatase non-receptor type 7 (Homo sapiens), P35236. recombinant HePTP phosphatase activity, OD absorbance. inhibition, % at 20 µM. actives 0.64% (n = 110,000). AID 521, 2006; in the data active = inhibition above about 50%;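 also: plate controls were vehicle for no effect and reference inhibitor for full effect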
Active calls of the source: *; . = not tested or not shown; ! = a repeat was not active.

SMILES	TNAP act DEA	PLAP activator	D1 mod	DAT uptake mod	Calb biofilm kill	HePTP inh
CCCCNc1nc2ccccc2[nH]1	.	2.7*	.	-0.046	9	.
COc1ccc(/C=C2\SC(=S)N(NC(=O)c3ccccc3)C2=O)cc1OC	.	.	.	.	.	11
COc1cc([N+](=O)[O-])ccc1-c1ccc(/C=C2\C(=O)N(c3ccc(S(N)(=O)=O)cc3)N=C2C)o1	.	.	.	.	.	-4
CCCCOC(=O)CSc1nc2c(c(=O)[nH]c(=O)n2C)n1C/C=C(\C)Cl	0.8	1	-0.49	0.23	7	2
Cc1noc(C)c1COC(=O)c1ccc(-c2nc3ccccc3s2)s1	0.9	0.8	-1.2	0.48	3	8
CCOc1ccc(/C=N\NC(=O)c2ccc(Br)cc2)c(O)c1	.	.	.	.	.	102*
COc1ccc(C(=O)Nc2ccc(Cl)c(-c3nc4ccccc4s3)c2)cc1[N+](=O)[O-]	.	.	.	.	.	65*
COC(=O)N1CCN(c2ccc(OC)cc2)CC1	0.9	1.2	0.18	-1.5	2	10
COc1cccc(NS(=O)(=O)c2cc(C)sc2C)c1	0.9	.	-0.35	2.6*	7	0
COC(=O)c1[nH]c2cc(C)ccc2c1NC(=O)CN1CCCc2ccccc21	1	1.4	-0.038	2.8*	.	1
COc1ccc(N(CC(=O)NC2CCCC2)C(=O)Cn2nnc(-c3ccc(C)cc3)n2)cc1	0.9	.	-0.69	2.5*	6	-1
COc1ccc(C(=O)CC(Nc2ccc(Br)cc2)c2ccc(F)cc2)cc1 (stereo not drawn)	.	.	.	.	.	2
O=C(Nc1ccc(Br)cc1C(=O)O)c1cccc(N2C(=O)c3ccccc3C2=O)c1	.	.	.	.	.	102*
O=C1N2c3ccccc3CCc3cccc(c32)C1(O)C(F)(F)F (stereo not drawn)	0.8	1.1	-2.7*	-2.2	.	14
CCOC(=O)CNc1c(-c2ccc(O)cc2)nc2ccc(Cl)cn12	1	1.1	-4.4*	0.54	7	0
CC1=C(C(=O)OCC2CCCO2)C(c2ccc(C)o2)C2=C(CC(c3ccc(F)cc3)CC2=O)N1 (stereo not drawn)	0.9	1.3	-3.1*	2.1	4	2
O=S(=O)(Oc1ccccc1)c1ccc(F)cc1	.	.	.	.	.	6
CS(=O)(=O)N1CCN(C(=O)c2cc(-c3cccs3)nc3ccccc23)CC1	1	1.3	-0.0069	-3*	-4	8
Cc1nc(NC(=O)c2cc3c(C)nn(-c4ccccc4)c3s2)sc1C(=O)Nc1ccccc1	.	2.3*	.	.	.	.
COc1ccc(/C=N/NC(=O)Cc2csc(Nc3cccc(C(F)(F)F)c3)n2)c(OC)c1	.	1	.	2.7*	.	.
CCOc1ccc(-c2nnc(SCc3nc4ccccc4[nH]3)n2N)cc1	.	2.4*	.	0.72	-2	.
CN1C(=O)/C(=C/c2cn(CC(=O)N3CCCCC3)c3ccccc23)c2ccccc21	.	1	.	3.8*	-2	.
c1ccc(-c2noc(-c3cccnc3)n2)nc1	1	0.9	-4.1*	0.008	7	6
Clc1ccc(/C=C/C=Nc2ccc(-c3nc4ccccc4o3)cc2)cc1	.	.	.	.	.	2
CCOCCCNc1nc2ccccc2[nH]1	0.9	0.8	-1.5	-0.87	9	6
SMILES	TNAP act DEA	PLAP activator	D1 mod	DAT uptake mod	Calb biofilm kill	HePTP inh
O=C(N/N=C/c1cccc(O)c1O)c1ccc(-c2ccccc2)cc1	.	.	.	.	.	-2
COc1cc(/C=N\Nc2nc3ccccc3o2)cc(OC)c1OC	.	.	.	0.68	.	-8
NC(=O)c1ccccc1N/C=C/C(=O)c1ccccc1	0.9	1	-2.5*	0.29	6	2
COc1cc(C2Nc3ccccc3C(=O)N2Cc2ccccc2)ccc1O (stereo not drawn)	.	.	.	.	.	7
CN(CC(=O)NCc1ccc(F)cc1)S(=O)(=O)c1cccc2nsnc12	1	0.8	0.98	1.4	6	-4
c1ccc(Nc2nc(-c3ccccn3)cs2)nc1	.	.	.	.	.	-1
O=C(NCCNC(=O)c1ccccc1O)c1ccccc1O	.	.	.	.	.	-10
CC(=O)Nc1cccc(C(=O)Nc2ccc(NC(C)=O)cc2Cl)c1	.	.	.	.	.	-2
CN(C)c1nc(N2CCCCC2)nc(N2CCCCC2)n1	1	.	.	.	8	4
CNC(=O)c1ccccc1NC(=O)c1cccc(S(=O)(=O)N2CCC(C)CC2)c1	1	1.3	-3.7*	0.13	8	-6
Cc1ccc(Br)cc1S(=O)(=O)N1CCN(Cc2ccccc2)CC1	.	.	.	.	.	0
Clc1ccc(NCc2nnc3n2CCCCC3)cc1	0.9	0.9	0.19	-0.63	-5	-10
CCOC(=O)CC(=O)CSc1ccc2nnc(-c3ccccc3)n2n1	0.9	1.4	1	0.88	-1	8
COc1ccc2cc3cc(C(=O)NCc4ccccn4)oc3nc2c1	1	1.2	0.064	-0.79	.	-8
O=C(NC(=S)Nc1ccc2oc(-c3ccccc3)nc2c1)c1ccccc1Cl	.	.	.	.	.	6
O=C(Nc1cccc(-c2cn3cccnc3n2)c1)c1ccco1	1	1	-4*	2.4	2	-5
Cc1c(C(=O)NCCN2CCOCC2)oc2ccc(S(=O)(=O)N3CCCCCC3)cc12	0.9	1.6	-0.59	2*	.	0
O=C(/C=C/c1ccccc1)NC(NC(=S)Nc1cccc(Cl)c1)C(Cl)(Cl)Cl (stereo not drawn)	.	0.9	.	-7.3*	.	.
COc1cc(C(CC(=O)N2CCCC2)c2c(OC)cc(OC)c3c(-c4ccccc4)cc(=O)oc23)cc(OC)c1OC (stereo not drawn)	.	.	.	2.7*	.	.
Cc1ccc(-c2csc(NC(=O)c3ccc([N+](=O)[O-])s3)n2)c(C)c1	.	.	.	.	.	5
O=C1CC(c2cc([N+](=O)[O-])ccc2Cl)c2cc(Br)c3ccccc3c2N1 (stereo not drawn)	.	.	.	.	.	-13
COc1c(Br)cc(/C=C2\SC(=S)NC2=O)cc1Br	.	.	.	.	.	103*
CCN(CC)CCn1nc(C)nc1-c1ccccc1O	0.9	2.3*	-0.14	0.027	4	0
N=c1n(CCN2CCCCC2)c2ccccc2n1CC(O)c1cccc(Br)c1 (stereo not drawn)	1	2*	-0.22	0.44	-1	-10
CCOc1cccc(/C=N/NC(=O)C2=C(C)Nc3ccccc3S2)c1O	.	.	.	.	.	2
Brc1ccc(/C=N/N2CCN(c3ccccn3)CC2)cc1	.	.	.	.	.	9
Cc1ccc(C(=O)CCC(=O)Nc2cccnc2)cc1C	0.9	1	0.5	-8.5*	3	7
CCOc1ccc(N(CC(=O)OC)S(=O)(=O)c2ccc(C)cc2)cc1	.	.	.	.	.	6

Bioassay records from PubChem BioAssay.
